Source: PubChem (National Center for Advancing Translational Sciences (NCATS))
The entries come from a sample that favours hits as a whole.
SARS PLpro yeast: qHTS of Yeast-based Assay for SARS-CoV PLP | S. cerevisiae expressing SARS-CoV PLpro, growth rescue | actives 0.19% (n = 330,000) | Potency, µM (series often up to 32.9 µM), most hits filed as activators; also: nearly all actives have a fitted effect of over 55% in size
NS1 inh: qHTS Assay for Inhibitors of Influenza NS1 Protein Function | Potency, µM (highest dose often 46.1 µM) | actives 0.4% (n = 270,000) | AID 2326, 2010; also: actives are rising curves; nearly all actives have a fitted effect of over 50% in size
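OD600 was taken as the measure of yeast growth restored by compound in an NS1-expressing S. cerevisiae strain. Cells had been washed out of glucose medium and diluted 1:100 into galactose -URA medium, pH 6.0.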
TbPYK inhibitor: qHTS of Trypanosoma Brucei Inhibitors; pyruvate kinase (Trypanosoma brucei), Q57TT1; TbPYK enzyme, Kinase-Glo Plus ATP luminescence, 45 min; Potency, µM (highest dose often 76.8 µM), usual class: inhibitors; actives 0.12% (n = 410,000); AID 624173, 2012; active = well fitted curve in the direction sought with a large enough effect; inconclusive = small, poorly fitted or top-dose-only effect, or another doubt; inactive = no such curve, though single readings can be large; an effect the other way counts as inactive or inconclusive; also: nearly all actives have a fitted effect of over 50% in size
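Enzyme and substrate buffer are dispensed first and compound is pin-transferred. ADP at 130 uM final then starts the reaction, which runs 45 min at room temperature. Detection reagent is added for 10 min before luminescence is imaged.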
LmPK inhibitor: qHTS Assay for Inhibitors of Leishmania Mexicana Pyruvate Kinase (LmPK); Q27686; purified LmPK, Kinase-Glo ATP luminescence, 1 h; Potency, µM (titrated, usually from 57.5 µM), usual class: inhibitors; actives 0.37% (n = 290,000); AID 1721, 2009; active = well fitted curve in the direction sought with a large enough effect; inconclusive = small, poorly fitted or top-dose-only effect, or another doubt; inactive = no such curve, though single readings can be large; an effect the other way counts as inactive or inconclusive
Target sequence (Q27686 whole entry, looked up): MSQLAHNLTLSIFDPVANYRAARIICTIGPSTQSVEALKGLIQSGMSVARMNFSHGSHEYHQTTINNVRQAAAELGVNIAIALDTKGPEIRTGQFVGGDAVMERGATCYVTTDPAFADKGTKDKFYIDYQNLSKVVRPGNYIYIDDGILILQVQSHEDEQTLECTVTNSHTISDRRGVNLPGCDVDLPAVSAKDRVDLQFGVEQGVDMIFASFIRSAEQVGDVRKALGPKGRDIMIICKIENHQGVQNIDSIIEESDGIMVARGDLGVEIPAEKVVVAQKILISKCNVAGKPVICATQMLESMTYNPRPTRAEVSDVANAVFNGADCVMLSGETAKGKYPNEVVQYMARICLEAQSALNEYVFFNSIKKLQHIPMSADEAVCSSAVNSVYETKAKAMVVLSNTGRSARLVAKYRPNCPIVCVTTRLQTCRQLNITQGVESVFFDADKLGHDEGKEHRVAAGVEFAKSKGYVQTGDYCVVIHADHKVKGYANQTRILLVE
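Purified LmPK (0.1 nM) converted ADP (0.1 mM) to ATP with PEP (0.5 mM) in imidazole buffer pH 7.2 with KCl and MgCl2, 1 h at room temperature. ATP was read by Kinase-Glo luminescence; data normalized to uninhibited and no-enzyme controls.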
Shiga inhibitor: A qHTS for Small Molecule Inhibitors of Shiga Toxin | Vero cells, Shiga toxin protein synthesis inhibition reporter | inhibition, % at 38.7 µM | actives 9.2% (n = 290,000); in the data active = inhibition mostly above about 28%, no sharp cut-off; inactive = mostly below about 43%
CHX counter: Cycloheximide Counterscreen for Small Molecule Inhibitors of Shiga Toxin. cell reporter, cycloheximide protein synthesis inhibition counterscreen. max response, %. actives 12% (n = 300,000); in the data active = max response mostly above about 13%, no sharp cut-off; inactive = mostly below about 14%; also: read at 38.3 µM for the half of the compounds with a filed dose
Of the large screens only hits and unclear results are named; the others gave an inactive call. Unless noted, calls follow the shape of the full dose curve.

COc1ccccc1Nc1ncccc1C(=O)O	none
N/C(=N\OC(=O)c1ccccc1Cl)c1cccc([N+](=O)[O-])c1	Shiga inhibitor 52, CHX counter 37
CCCn1c(SCC(=O)c2ccc3c(c2)OCCO3)n[nH]c1=O	Shiga inhibitor 62, CHX counter 30 (no result: NS1 inh)
CCN(C(=O)c1cccc(NC(=O)c2ccccc2)c1)C1CCCCC1	none
Cc1cccc(N2C(=O)/C(=C\c3ccc(OC(F)F)cc3)c3ccccc3C2=O)c1	none
O=C(NNc1nc2c(F)cccc2s1)c1ccccc1	none (no result: NS1 inh)
COc1ccc(/C=C/c2ccncc2)cc1OC	Shiga inhibitor 57, CHX counter 28
COc1ccc(/C=N\NC(=O)c2ccccc2OC)cc1COc1c(F)c(F)c(F)c(F)c1F	CHX counter 12
Cc1ccc(COC(=O)c2[nH]c3c(c2C)C(=O)CC(c2ccc(Cl)cc2)C3)cc1 (centres undefined)	none (no result: SARS PLpro yeast, NS1 inh, LmPK inhibitor, Shiga inhibitor, CHX counter)
O=C(COc1ccc2ccccc2c1)N1CCCC1	Shiga inhibitor 78.9, CHX counter 39.8
CCC1Oc2ccc(Cl)cc2N(CC(=O)NCCc2ccc(Cl)cc2)C1=O (centres undefined)	none (no result: SARS PLpro yeast, NS1 inh, LmPK inhibitor, Shiga inhibitor, CHX counter)
Cc1ccc(Cl)cc1N1CCN(C(=O)c2c(C)oc3ncnc(N4CCOCC4)c23)CC1	none (no result: SARS PLpro yeast, NS1 inh, LmPK inhibitor, Shiga inhibitor, CHX counter)
CN(C)/C=C/C(=O)c1ccc(Cl)cc1	none
COc1ccc(CC(=O)Nc2ncc([N+](=O)[O-])s2)cc1OC	TbPYK inhibitor inconclusive
CC(Sc1n[nH]c(=O)n1Cc1ccccc1)C(=O)NCC1CCCO1 (centres undefined)	none (no result: NS1 inh, LmPK inhibitor, Shiga inhibitor, CHX counter)
Cc1cc(C)n(-c2nnc(NC(C)(C)C)nn2)n1	Shiga inhibitor 54, CHX counter 26
Cc1cnc(NC(=O)COc2ccccc2)s1	Shiga inhibitor 110.2, CHX counter 59.0
C=C(C)C1CC=C(C)/C(=N/NC(=O)COc2ccc(Cl)cc2)C1 (centres undefined)	SARS PLpro yeast inconclusive
COc1ccc(-c2coc3c(C(=O)N4CCN(C)CC4)cccc23)c(C)c1	none (no result: SARS PLpro yeast, NS1 inh, LmPK inhibitor, Shiga inhibitor, CHX counter)
Cc1ccc(OCc2nc(-c3ccc(Cl)cc3)n[nH]2)cc1	Shiga inhibitor 63, CHX counter 20
CSc1nc(-c2ccccc2)c(C#N)c(=O)[nH]1	none
CCOC(=O)c1sc(=NC(=O)c2ccc(S(=O)(=O)N3CC(C)OC(C)C3)cc2)n(C)c1C (centres undefined)	none
Cc1ccc(S(=O)(=O)N(C)c2ccc(C(=O)NCCc3ccccc3)cc2)cc1	Shiga inhibitor 62.0, CHX counter 32.4
O=C(Nc1ccc2oc(-c3ccccc3Cl)nc2c1)c1cncc(Br)c1	Shiga inhibitor 71, CHX counter 66
Cc1ccc(-n2c(C)cc(/C=c3/sc4nc5ccccc5n4c3=O)c2C)cc1	Shiga inhibitor 86.7, CHX counter 35.1
O=C(CSc1nnc(-c2ccco2)o1)c1ccccc1Cl	CHX counter 17
c1ccc(-c2noc(-c3ccco3)n2)nc1	LmPK inhibitor 16µM, Shiga inhibitor 36, CHX counter 29
Nc1c2c(nc3sc4c(c13)CCCC4)-c1ccccc1CC2	Shiga inhibitor 97, CHX counter 50
Cc1cccc(Oc2coc3cc(OC(=O)c4cncc(Br)c4)ccc3c2=O)c1	none
COCCOC(=O)c1[nH]c2c(c1C)C(=O)CC(c1cccs1)C2 (centres undefined)	CHX counter 20 (no result: NS1 inh)
COc1ccc(/C=C/C(=O)C2(O)CCCCC2)cc1	Shiga inhibitor 47, CHX counter 19
C=CCNc1nc(Nc2ccccc2F)nc(OCC)n1	Shiga inhibitor 123.2, CHX counter 47.2 (no result: NS1 inh)
Cc1ccc(/C=N/NC(=O)c2n[nH]c3c2CCCC3)cc1	Shiga inhibitor 53.4, CHX counter 32.4
CCOc1ncccc1C(=O)Nc1nnc(C)s1	none (no result: NS1 inh)
CCOc1ccc(S(=O)(=O)NC2CCCCCC2)cc1	none
O=C(COC(=O)COc1ccccc1[N+](=O)[O-])Nc1ccc2c(c1)OCO2	none (no result: NS1 inh, LmPK inhibitor, Shiga inhibitor, CHX counter)
O=c1c(=O)n(-c2cccc(Cl)c2)ccn1Cc1cccc(F)c1	none (no result: SARS PLpro yeast, NS1 inh, LmPK inhibitor, Shiga inhibitor, CHX counter)
Cc1nc(-c2coc3cc(OCC(=O)O)ccc3c2=O)cs1	LmPK inhibitor inconclusive
COc1ccc(C(C#N)N2CCCCCC2)cc1OC (centres undefined)	NS1 inh inconclusive
